# PubChem BioAssay (NCATS)
# “And” between values parts separate entries of the source, which are not always exact repeats. Equal entries are not always repeated. Inconclusive results are not listed. Where a call stands in place of a potency, no number is given. More than one record can exist for a structure, and the calls need not agree. The source made the active and inactive calls. The call rests on the fitted dose curve; in most records, active means well fitted curve in the direction sought with a large enough effect; inconclusive means small, poorly fitted or top-dose-only effect, or another doubt; inactive means no such curve, though single readings can be large; an effect the other way counts as inactive or inconclusive.
# Columns and labels:
# [1] = target: Glutathione peroxidase 1 (Homo sapiens) (UniProt P07203); assay: Primary qHTS Assay for Inhibitors of Recombinant Selenoprotein Glutathione Peroxidase 1 (GPX1) (AID 1845191); further: nearly all actives have a fitted effect of over 65% in size; further: potency means the concentration at half of the fitted maximal effect
# Procedure, shortened: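 GR-coupled assay: compounds preincubated 30 min at room temperature with GPX1, then reaction started with CHP; final 10 nM GPX1, 1 mM GSH, 0.5 mM CHP, 0.5 mM NADPH, 100 nM GR, 0.01% BSA, pH 7.5 Tris buffer. NADPH fluorescence (340/450 nm) read at 0 and 15 min.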
# [2] = target: Phospholipid hydroperoxide glutathione peroxidase GPX4 (Homo sapiens) (UniProt P36969); assay: Primary qHTS Assay for Inhibitors of Recombinant Selenoprotein Glutathione Peroxidase 4 (GPX4) (AID 1845192); further: nearly all actives have a fitted effect of over 65% in size; further: potency means the concentration at half of the fitted maximal effect
# Procedure, shortened: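 GR-coupled assay: recombinant GPX4 preincubated 30 min with compound at room temperature; final 200 nM GPX4, 1 mM GSH, 0.5 mM cumene hydroperoxide, 0.5 mM NADPH, 100 nM GR, 0.01% BSA, pH 7.5 Tris. NADPH fluorescence (340/450 nm) read at 0 and 15 min.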
# [3] = Quantitative High-Throughput drug screen in 47 multiple myeloma cell lines against the NCATS MIPE library collection: FR4_PLB cell viability assay (AID 1918924; further: nearly all actives have a fitted effect of over 35% in size; further: potency means the concentration at half of the fitted maximal effect)
# Procedure, shortened: (§1)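 Inhibition of cell viability is measured here. Each line was plated at 500 cells per well, treated with MIPE 4.0 drugs, kept 48 hours at 37C, then assayed for ATP content by CellTiter-Glo luminescence.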
# [4] = Quantitative High-Throughput drug screen in 47 multiple myeloma cell lines against the NCATS MIPE library collection: Delta47_JCRB cell viability assay (AID 1918925; further: nearly all actives have a fitted effect of over 45% in size; further: potency means the concentration at half of the fitted maximal effect)
# Procedure, shortened: (§2)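 Myeloma cells (500 per well) were exposed to MIPE 4.0 compounds by pin transfer and incubated 48 hours at 37C, 5% CO2. Viability was read as ATP by CellTiter-Glo luminescence, normalised to DMSO (100%) and media-only (0%) wells.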
# [5] = Quantitative High-Throughput drug screen in 47 multiple myeloma cell lines against the NCATS MIPE library collection: EJM_DSMZ cell viability assay (AID 1918926; further: nearly all actives have a fitted effect of over 30% in size; further: potency means the concentration at half of the fitted maximal effect)
# Procedure, shortened: as §2
# [6] = Quantitative High-Throughput drug screen in 47 multiple myeloma cell lines against the NCATS MIPE library collection: AMO1_DSMZ cell viability assay (AID 1918927; further: nearly all actives have a fitted effect of over 30% in size; further: potency means the concentration at half of the fitted maximal effect)
# Procedure, shortened: as §2
# [7] = Quantitative High-Throughput drug screen in 47 multiple myeloma cell lines against the NCATS MIPE library collection: ARP1_JJKsccF8 cell viability assay (AID 1918928; further: nearly all actives have a fitted effect of over 40% in size; further: potency means the concentration at half of the fitted maximal effect)
# Procedure, shortened: (§3)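 Myeloma cells, 500 per well, were exposed to MIPE 4.0 drugs by pin transfer for 48 h at 37 °C, 5% CO2. Viability was read as ATP luminescence with CellTiter-Glo, normalised to DMSO-only (100%) and medium-only (0%) wells.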
# [8] = Quantitative High-Throughput drug screen in 47 multiple myeloma cell lines against the NCATS MIPE library collection: Karpas620_DSMZ cell viability assay (AID 1918959); further: nearly all actives have a fitted effect of over 30% in size; further: potency means the concentration at half of the fitted maximal effect
# Procedure, shortened: as §1
# [9] = Quantitative High-Throughput drug screen in 47 multiple myeloma cell lines against the NCATS MIPE library collection: KMM1_JCRB cell viability assay (AID 1918960); further: nearly all actives have a fitted effect of over 30% in size; further: potency means the concentration at half of the fitted maximal effect
# Procedure, shortened: as §3
# [10] = target: Luciferin 4-monooxygenase (Photinus pyralis) (UniProt P08659); assay: Primary firefly luciferase (FLuc) qHTS assay for identification of artifact compounds. (AID 1845220); further: nearly all actives have a fitted effect of over 60% in size
# Procedure, shortened: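 Enzymatic FLuc inhibition assay: compounds pre-exposed to luciferin/ATP (10 uM each) for 15 min, then purified P. pyralis enzyme at 10 nM added. Read-out: luminescence at 5 min.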
# [11] = Primary redox qHTS assay for identification of artifact compounds. (AID 1845223)
# Procedure, shortened: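 Amplex Red (25 uM) and HRP (250 mU/mL) in HBSS, with compounds for 15 min, then 250 uM DTT for 30 min, room temperature, dark. Fluorescence 525/598 nm read; normalized to DMSO and 10 uM DA3003; Hill fit.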
# [12] = Quantitative High-Throughput drug screen in 47 multiple myeloma cell lines against the NCATS MIPE library collection: ARD_JJKsccE7 cell viability assay (AID 1918929; further: potency means the concentration at half of the fitted maximal effect)
# Procedure, shortened: as §2
# [13] = Primary fluorescence-based thiol-reactive (MSTI) qHTS assay for identification of artifact compounds. (AID 1845221);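 further: series mostly up to about 54 µM; thiol-reactive compounds lower the probe fluorescence signal; nearly all actives have a fitted effect of over 65% in size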
# Procedure, shortened: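 A multi-concentration qHTS design tested compounds against 4 uM MSTI, pH 7.4 phosphate-buffered saline. Plates were protected from light for 1 h at room temperature before imaging fluorescence.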
# [14] = system: Nanoluciferase (engineered Oplophorus gracilirostris luciferase); assay: Primary Nanoluciferase (NLuc) qHTS assay for identification of artifact compounds. (AID 1845222);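 further: NLuc secreted into diluted conditioned medium of S16 cells; series mostly up to about 54 µM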
# Procedure, shortened: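 S16 cell supernatant NLuc, 1:55; cpds qHTS; 15 min RT dark; Nano-Glo substrate 1:100, 5 min; luminescence; Hill fit of % inhibition.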
# Sequence of Phospholipid hydroperoxide glutathione peroxidase GPX4 (Homo sapiens) (P36969 whole entry, looked up): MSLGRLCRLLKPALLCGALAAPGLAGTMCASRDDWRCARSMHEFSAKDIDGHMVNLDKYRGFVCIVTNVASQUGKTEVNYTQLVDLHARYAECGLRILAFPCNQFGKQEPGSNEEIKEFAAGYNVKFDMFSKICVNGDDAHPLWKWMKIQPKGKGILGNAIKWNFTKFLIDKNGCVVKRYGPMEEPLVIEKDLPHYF
# Sequence of Glutathione peroxidase 1 (Homo sapiens) (P07203 whole entry, looked up): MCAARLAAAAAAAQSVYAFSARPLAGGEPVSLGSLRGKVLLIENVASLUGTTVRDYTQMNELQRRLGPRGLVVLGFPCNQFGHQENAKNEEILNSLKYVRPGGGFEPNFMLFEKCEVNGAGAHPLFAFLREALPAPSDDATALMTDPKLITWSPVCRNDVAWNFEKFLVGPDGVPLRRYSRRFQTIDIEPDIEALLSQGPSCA
SMILES,Potency [1],Potency [2],Potency [3],Potency [4],Potency [5],Potency [6],Potency [7],Potency [8],Potency [9],Potency [10],Potency [11],Potency [12],Potency [13],Potency [14]
CN(c1ncccc1CNc1nc(Nc2ccc3c(c2)CC(=O)N3)ncc1C(F)(F)F)S(C)(=O)=O,inactive,inactive,5.9 µM (active),3.72 µM (active),8.33 µM (active),3.32 µM (active),9.35 µM (active),1.48 µM (active),3.32 µM (active),–,–,–,–,–
Cc1cn2cc(C(=O)N(C)CCO)cc(N[C@@H]3CCOc4cccc(C)c43)c2n1,inactive,inactive,–,inactive,–,inactive,inactive,–,inactive,inactive,inactive,–,–,–
Cn1c2cc(S(C)=O)sc2c2cnn(Cc3cccc(N)c3)c(=O)c21 (stereo not drawn),inactive,inactive,inactive,–,inactive,inactive,inactive,inactive,inactive,–,–,inactive,–,–
COC(=O)C[C@](O)(CCCC(C)(C)O)C(=O)O[C@@H]1C(OC)=C[C@]23CCCN2CCc2cc4c(cc2[C@H]13)OCO4,inactive,inactive,inactive,inactive,inactive,–,inactive,inactive,inactive,–,–,–,–,–
COc1cc(C(=O)NS(=O)(=O)c2ccccc2C)ccc1Cc1cn(C)c2ccc(NC(=O)OC3CCCC3)cc12,inactive,9.04 µM (active),23.5 µM (active),14.8 µM (active),–,–,18.7 µM (active),inactive,–,–,–,–,–,–
C=CC(=O)Nc1cc2c(Nc3ccc(F)c(Cl)c3)ncnc2cc1OCCCN1CCOCC1,inactive,inactive,14.8 µM (active),2.96 µM (active),7.43 µM (active),–,5.9 µM (active),–,–,–,–,–,–,–
CCN1CCN(Cc2ccc(-c3cc4c(N[C@H](C)c5ccccc5)ncnc4[nH]3)cc2)CC1,inactive,22.7 µM (active),–,–,–,–,–,0.0332 µM (active),0.0743 µM (active),–,–,0.0469 µM (active),–,–
O=C(O)c1ccc2cc(-c3ccc(O)c(C45CC6CC(CC(C6)C4)C5)c3)ccc2c1,inactive,–,23.5 µM (active),5.9 µM (active),–,1.32 µM (active),5.9 µM (active),5.26 µM (active),–,–,–,–,–,–
Cc1nc2ccc(CN(C)c3ccc(C(=O)N[C@@H](CCC(=O)O)C(=O)O)s3)cc2c(=O)[nH]1,25.5 µM (active) and inactive and 22.7 µM (active),inactive,–,–,inactive,0.0662 µM (active),0.0209 µM (active),–,–,–,–,–,–,–
CN1CC[C@@H](c2c(O)cc(O)c3c(=O)cc(-c4ccccc4Cl)oc23)[C@@H](O)C1,inactive,inactive,–,0.0662 µM (active),0.0743 µM (active),–,0.0833 µM (active),–,0.059 µM (active),–,–,0.0469 µM (active),–,–
COc1ccc(-c2cc3c(C)nc(N)nc3n(C3CCC(OCCO)CC3)c2=O)cn1 (stereo not drawn),5.78 µM (active) and 16.1 µM (active),–,–,0.0118 µM (active),0.132 µM (active),0.0418 µM (active),0.0209 µM (active),0.132 µM (active),0.0235 µM (active),inactive,inactive,0.187 µM (active),inactive,–
COc1cccc2nc(-c3cccs3)nc(NN3C(=O)C=C(C)C3=O)c12,inactive,–,1.87 µM (active),0.0743 µM (active),0.296 µM (active),–,0.0418 µM (active),0.743 µM (active),0.118 µM (active),–,inactive,1.66 µM (active),–,inactive
CC(C)(C)c1cnc(CSc2cnc(NC(=O)C3CCNCC3)s2)o1,–,inactive,–,0.264 µM (active),0.105 µM (active),–,0.209 µM (active),0.372 µM (active),0.187 µM (active),–,–,–,–,–
O=c1[nH]c(=O)n(C2CCCO2)cc1F (stereo not drawn),inactive,inactive,–,inactive,–,inactive,inactive,inactive,inactive,–,–,inactive,–,–
CN1CCN(c2ccc3nc(-c4c(N)c5c(F)cccc5[nH]c4=O)[nH]c3c2)CC1,inactive,inactive,–,2.35 µM (active),–,11.8 µM (active),20.9 µM (active),8.33 µM (active),16.6 µM (active),–,–,14.8 µM (active),–,–
C[C@@]12O[C@@H](C[C@]1(O)CO)n1c3ccccc3c3c4c(c5c6ccccc6n2c5c31)CNC4=O,inactive,–,6.62 µM (active),0.418 µM (active),2.96 µM (active),–,0.662 µM (active),–,0.526 µM (active),–,–,–,–,–
COc1ccc(CC2SC(=O)NC2=O)cc1C(=O)NCc1ccc(C(F)(F)F)cc1 (stereo not drawn),inactive,–,–,inactive,–,inactive,inactive,–,–,–,–,–,–,–
Cc1nc2cnc3ccc(C#Cc4cccnc4)cc3c2n1-c1ccc(C(C)(C)C#N)cc1,inactive,inactive,–,0.0166 µM (active),1.66 µM (active),–,–,–,inactive,–,–,–,–,–
Clc1ccc2ncc(-c3cccc(NC4CNC4)n3)n2c1,inactive,–,–,–,18.7 µM (active),–,23.5 µM (active),inactive,2.35 µM (active),inactive,inactive,–,inactive,–
COCCn1c2c([n+](Cc3cnccn3)c1C)C(=O)c1ccccc1C2=O,inactive,inactive,–,0.0166 µM (active),0.0074 µM (active),–,0.0118 µM (active),–,–,–,–,–,–,–
CC(C)c1ccccc1Cc1cc(C(=O)Nc2ccc(S(=O)(=O)c3ccccc3C(C)(C)C)cc2)c(O)c(O)c1O,inactive,–,9.35 µM (active),7.43 µM (active),–,inactive,14.8 µM (active),inactive,inactive,–,–,inactive,–,–
